According to PubChem BioAssay AID1159580 (chemical genetic matrix, 2015):
Out of some 5,500 compounds screened, about 2,000 (36%) were called active. Inconclusive results (about 18%) are left out. No stated cut-off is given here; in the data, active means normalized growth mostly below about 0.91 (no sharp cut-off); inconclusive means no clear call, values can overlap the other calls; inactive means mostly above about 0.92. The list shows a part of the results.

Test: chemical genetic growth profiling, strain panel (AID 1159580);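 further: tested at 20 µM; growth read once vehicle control cultures reached saturation at 30 °C; 1 = growth at the plate median or of vehicle wells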
Conditions: growth OD

Measured: normalized growth

COc1ccc(CCC(=O)c2c(O)cc(O[C@@H]3O[C@H](CO)C(O)[C@H](O)C3O[C@@H]3O[C@@H](C)[C@H](O)[C@@H](O)[C@H]3O)cc2O)cc1O (some centres not stated)
inactive: S. cerevisiae deletion strains, locus YJR075W, strain HOC1, stronger effect = lower value 0.996 | S. cerevisiae deletion strains, locus YKL009W, strain mrt4, stronger effect = lower value 1 | S. cerevisiae deletion strains, locus YKL068W, stronger effect = lower value 0.972 | S. cerevisiae deletion strains, locus YKL085W, strain MDH1 (second series), stronger effect = lower value 0.982 | S. cerevisiae deletion strains, locus YKL085W, strain MDH1, stronger effect = lower value 0.982 | S. cerevisiae deletion strains, locus YKL160W, strain elf1, stronger effect = lower value 1 | S. cerevisiae deletion strains, locus YKL190W, strain CNB1, stronger effect = lower value 0.999 | S. cerevisiae deletion strains, locus YKR001C, strain vps1, stronger effect = lower value 0.989 | S. cerevisiae deletion strains, locus YKR026C, strain gcn3, stronger effect = lower value 1.02 | S. cerevisiae deletion strains, locus YKR091W, strain srl3, stronger effect = lower value 1.01 | S. cerevisiae deletion strains, locus YLL001W, strain dnm1, stronger effect = lower value 1 | S. cerevisiae deletion strains, locus YLL026W, stronger effect = lower value 1.02 | S. cerevisiae deletion strains, locus YLL041C, strain sdh2, stronger effect = lower value 1.02 | S. cerevisiae deletion strains, locus YLR027C, strain aat2, stronger effect = lower value 1 | S. cerevisiae deletion strains, locus YLR039C, strain RIC1, stronger effect = lower value 0.982 | S. cerevisiae deletion strains, locus YLR058C, strain SHM2, stronger effect = lower value 1 | S. cerevisiae deletion strains, locus YLR102C, strain apc9, stronger effect = lower value 0.973 | S. cerevisiae deletion strains, locus YLR113W, strain HOG1, stronger effect = lower value 0.98 | S. cerevisiae deletion strains, locus YLR221C, strain rsa3, stronger effect = lower value 1.04 | S. cerevisiae deletion strains, locus YLR258W, strain gsy2, stronger effect = lower value 1.04 | S. cerevisiae deletion strains, locus YLR262C, strain YPT6 (second series), stronger effect = lower value 1.05 | S. cerevisiae deletion strains, locus YLR262C, strain YPT6, stronger effect = lower value 0.97 | S. cerevisiae deletion strains, locus YLR268W, strain sec22, stronger effect = lower value 0.95 | S. cerevisiae deletion strains, locus YLR320W, strain mms22, stronger effect = lower value 1.06 | S. cerevisiae deletion strains, locus YLR330W, strain CHS5, stronger effect = lower value 0.993 | S. cerevisiae deletion strains, locus YLR342W, strain FKS1 (second series), stronger effect = lower value 1.06 | S. cerevisiae deletion strains, locus YLR342W, strain FKS1, stronger effect = lower value 1.02 | S. cerevisiae deletion strains, locus YLR357W, strain rsc2, stronger effect = lower value 1.01 | S. cerevisiae deletion strains, locus YLR370C, strain arc18, stronger effect = lower value 1.01 | S. cerevisiae deletion strains, locus YLR371W, strain rom2, stronger effect = lower value 0.983 | S. cerevisiae deletion strains, locus YLR384C, strain iki3, stronger effect = lower value 1.04 | S. cerevisiae deletion strains, locus YLR418C, strain cdc73, stronger effect = lower value 0.985 | S. cerevisiae deletion strains, locus YML016C, strain PPZ1, stronger effect = lower value 1.01 | S. cerevisiae deletion strains, locus YML032C, strain rad52, stronger effect = lower value 0.966 | S. cerevisiae deletion strains, locus YML120C, strain ndi1, stronger effect = lower value 1.01 | S. cerevisiae deletion strains, locus YML124C, strain tub3, stronger effect = lower value 0.984 | S. cerevisiae deletion strains, locus YMR058W, strain fet3, stronger effect = lower value 1.03 | S. cerevisiae deletion strains, locus YMR078C, strain ctf18, stronger effect = lower value 0.989 | S. cerevisiae deletion strains, locus YMR125W, strain sto1, stronger effect = lower value 1.01 | S. cerevisiae deletion strains, locus YMR129W, stronger effect = lower value 1.02 | S. cerevisiae deletion strains, locus YMR205C, strain PFK2, stronger effect = lower value 1.02 | S. cerevisiae deletion strains, locus YMR223W, strain ubp8, stronger effect = lower value 1.01 | S. cerevisiae deletion strains, locus YMR231W, strain pep5, stronger effect = lower value 0.995 | S. cerevisiae deletion strains, locus YMR263W, strain SAP30, stronger effect = lower value 0.989 | S. cerevisiae deletion strains, locus YMR307W, strain GAS1, stronger effect = lower value 1.04 | S. cerevisiae deletion strains, locus YNL067W, strain RPL9B, stronger effect = lower value 0.989 | S. cerevisiae deletion strains, locus YNL071W, strain lat1, stronger effect = lower value 1.01 | S. cerevisiae deletion strains, locus YNL128W, strain TEP1, stronger effect = lower value 0.989 | S. cerevisiae deletion strains, locus YNL153C, strain GIM3, stronger effect = lower value 0.988 | S. cerevisiae deletion strains, locus YNL183C, strain NPR1, stronger effect = lower value 0.899 | S. cerevisiae deletion strains, locus YNL209W, strain ssb2, stronger effect = lower value 1.01 | S. cerevisiae deletion strains, locus YNL233W, strain BNI4, stronger effect = lower value 0.994 | S. cerevisiae deletion strains, locus YNL248C, strain rpa49, stronger effect = lower value 1.04 | S. cerevisiae deletion strains, locus YNL250W, strain rad50, stronger effect = lower value 0.979 | S. cerevisiae deletion strains, locus YNL271C, strain bni1, stronger effect = lower value 0.981 | S. cerevisiae deletion strains, locus YNL298W, strain CLA4, stronger effect = lower value 0.984 | S. cerevisiae deletion strains, locus YNL307C, strain MCK1, stronger effect = lower value 0.993 | S. cerevisiae deletion strains, locus YNL322C, strain KRE1 (second series), stronger effect = lower value 1.01 | S. cerevisiae deletion strains, locus YNL322C, strain KRE1, stronger effect = lower value 0.993 | S. cerevisiae deletion strains, locus YNR049C, strain mso1, stronger effect = lower value 1.02 | S. cerevisiae deletion strains, locus YNR052C, strain pop2, stronger effect = lower value 0.993 | S. cerevisiae deletion strains, locus YOL006C, strain TOP1, stronger effect = lower value 0.929 | S. cerevisiae deletion strains, locus YOL012C, strain htz1 1.02 | S. cerevisiae deletion strains, locus YOL147C, strain pex11, stronger effect = lower value 0.989 | S. cerevisiae deletion strains, locus YOR001W, strain rrp6, stronger effect = lower value 1.05 | S. cerevisiae deletion strains, locus YOR061W, strain CKA2, stronger effect = lower value 0.999 | S. cerevisiae deletion strains, locus YOR069W, strain VPS5, stronger effect = lower value 1 | S. cerevisiae deletion strains, locus YOR070C, strain gyp1, stronger effect = lower value 1 | S. cerevisiae deletion strains, locus YOR080W, strain dia2, stronger effect = lower value 1.03 | S. cerevisiae deletion strains, locus YOR083W, strain WHI5, stronger effect = lower value 1 | S. cerevisiae deletion strains, locus YOR106W, strain vam3, stronger effect = lower value 0.992 | S. cerevisiae deletion strains, locus YOR136W, strain idh2, stronger effect = lower value 0.99 | S. cerevisiae deletion strains, locus YOR144C, strain elg1, stronger effect = lower value 0.977 | S. cerevisiae deletion strains, locus YOR184W, strain ser1, stronger effect = lower value 0.985 | S. cerevisiae deletion strains, locus YOR231W, strain MKK1, stronger effect = lower value 0.97 | S. cerevisiae deletion strains, locus YOR265W, strain rbl2, stronger effect = lower value 1.02 | S. cerevisiae deletion strains, locus YOR270C, strain vph1, stronger effect = lower value 1.07 | S. cerevisiae deletion strains, locus YOR290C, strain snf2, stronger effect = lower value 0.965 | S. cerevisiae deletion strains, locus YOR316C, strain cot1, stronger effect = lower value 0.967 | S. cerevisiae deletion strains, locus YPL051W, strain arl3, stronger effect = lower value 1.02 | S. cerevisiae deletion strains, locus YPL055C, strain LGE1, stronger effect = lower value 0.982 | S. cerevisiae deletion strains, locus YPL078C, strain atp4, stronger effect = lower value 0.989 | S. cerevisiae deletion strains, locus YPL106C, strain sse1, stronger effect = lower value 1.02 | S. cerevisiae deletion strains, locus YPL240C, strain hsp82, stronger effect = lower value 1.02 | S. cerevisiae deletion strains, locus YPL241C, strain CIN2, stronger effect = lower value 0.993 | S. cerevisiae deletion strains, locus YPL256C, strain CLN2, stronger effect = lower value 0.962 | S. cerevisiae deletion strains, locus YPR119W, strain clb2, stronger effect = lower value 0.975 | S. cerevisiae deletion strains, locus YPR141C, strain kar3, stronger effect = lower value 0.986 | S. cerevisiae deletion strains, locus YPR163C, strain tif3, stronger effect = lower value 0.985 | S. cerevisiae deletion strains, locus YPR167C, strain met16, stronger effect = lower value 0.97 | S. cerevisiae deletion strains, strain wtn01, stronger effect = lower value 1 | S. cerevisiae strains, strain wild type, stronger effect = lower value 0.995
